Results filed as inconclusive are left out. Active and inactive are the calls of the source. The call rests on the fitted dose curve; in most records, active means well fitted inhibition curve with a large enough effect; inconclusive means small, poorly fitted or top-dose-only effect; inactive means no such curve, though single readings can be large or run the other way.
Target: Rap guanine nucleotide exchange factor 4 (Homo sapiens) (UniProt Q8WZA2)
Experiment: Confirmatory qHTS for antagonist of cAMP-regulated guanine nucleotide exchange factor 4 (EPAC2) (AID 1645885); further: nearly all actives have a fitted effect of over 25% in size
Details: EPAC2 Rap1B-BODIPY-GDP exchange fluorescence, biochemical; series mostly up to 12.7 µM; activity change, negative = inhibition: at the top concentration
On the % scale 0 is the no-effect control and ±100 the full control effect; potency means the concentration at half of the fitted maximal effect.

Rap guanine nucleotide exchange factor 4 (Homo sapiens), sequence (Q8WZA2 whole entry, looked up): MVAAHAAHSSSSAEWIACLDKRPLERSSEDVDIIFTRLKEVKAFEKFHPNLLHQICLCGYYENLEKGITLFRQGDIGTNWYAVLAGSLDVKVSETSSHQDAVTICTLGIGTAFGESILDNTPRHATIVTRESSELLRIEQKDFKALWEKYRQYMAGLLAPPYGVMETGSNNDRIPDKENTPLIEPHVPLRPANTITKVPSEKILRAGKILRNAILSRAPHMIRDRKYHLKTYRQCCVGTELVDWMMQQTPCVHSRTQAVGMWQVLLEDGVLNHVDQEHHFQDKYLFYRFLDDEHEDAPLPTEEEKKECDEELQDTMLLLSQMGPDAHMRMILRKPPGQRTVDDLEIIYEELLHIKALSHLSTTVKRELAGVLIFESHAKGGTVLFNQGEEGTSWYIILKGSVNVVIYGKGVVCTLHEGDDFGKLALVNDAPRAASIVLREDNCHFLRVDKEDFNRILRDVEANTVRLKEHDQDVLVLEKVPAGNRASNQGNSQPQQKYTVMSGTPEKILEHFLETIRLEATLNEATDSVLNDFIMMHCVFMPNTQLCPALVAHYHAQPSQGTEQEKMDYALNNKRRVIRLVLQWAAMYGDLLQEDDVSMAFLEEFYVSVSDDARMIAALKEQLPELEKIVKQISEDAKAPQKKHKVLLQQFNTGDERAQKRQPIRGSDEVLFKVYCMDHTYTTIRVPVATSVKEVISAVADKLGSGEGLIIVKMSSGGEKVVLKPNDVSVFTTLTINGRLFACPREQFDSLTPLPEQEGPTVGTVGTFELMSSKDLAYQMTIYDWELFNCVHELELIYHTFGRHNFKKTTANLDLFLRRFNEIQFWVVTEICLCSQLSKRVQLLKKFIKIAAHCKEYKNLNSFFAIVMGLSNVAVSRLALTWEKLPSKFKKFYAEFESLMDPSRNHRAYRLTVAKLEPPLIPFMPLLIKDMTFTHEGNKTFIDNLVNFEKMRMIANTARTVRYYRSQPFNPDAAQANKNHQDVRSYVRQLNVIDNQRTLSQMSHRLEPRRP

Activity change, negative = inhibition, inactive:
COc1cccc(C(=O)Nc2cccc(C(=O)OCc3cc(=O)n4c(C)csc4n3)c2)c1 8.96%, COc1ccc(/C=C2\C(=O)NC(=S)N2C(=O)c2ccc(F)cc2)cc1 -17.9% [at 114 µM], Cc1cc(SCC(=O)c2ccc(O)c(O)c2)n2nc(C)c(-c3ccccc3)c2n1 8.3% [at 114 µM], Cc1ccccc1C(=O)Nc1cccc(C(=O)N/N=C/c2cc(Cl)cc([N+](=O)[O-])c2O)c1 14.8% [at 114 µM], Cc1ccc2[nH]cc(C(c3ccccc3)c3ccc(Cl)s3)c2c1 (stereo not given) 12.3%, CCc1nc2c(OCc3ccc(OC)cc3)cccn2c1N(C)C(=O)c1ccc(OC)cc1 0.0043% [at 114 µM], COC(=O)C1(C)CC1(c1ccccc1)c1ccccc1 (stereo not given) -8.45%, COc1ccc(OC)c(CNC(=O)CCCc2cn(C)c3ccccc23)c1 -37.6% [at 114 µM], CCc1ccccc1OCC(=O)NCC1COc2ccccc2O1 (stereo not given) 43.9% [at 114 µM], CC(=O)C(=Cc1ccc(Cl)cc1)C(=O)c1ccccc1 2.91% [at 114 µM], COc1ccc(NC(=O)CSc2nc(O)cc(=O)n2-c2ccc(OC)cc2)cc1 -8.17% [at 114 µM], Cc1cc(C)cc(-n2ccnc2SCC(=O)Nc2ccc3c(c2)OCO3)c1 12%, COc1cc(C2CC(=O)Oc3cc(C)c(Br)c(C)c32)cc(OC)c1OC (stereo not given) -40.1%, CCOC(=O)c1ccc(NC(=S)NNC(=O)C2(C)CC2(Cl)Cl)cc1 (stereo not given) 115% [at 114 µM], COc1ccc(C(=O)NC2(C(F)(F)F)NC(=O)N(CCCc3ccccc3)C2=O)c(OC)c1OC (stereo not given) -14.3%, C=CS(=O)(=O)N(Cc1ccccc1Br)[C@H](CO)CC(C)C -10.8%, Clc1cccc(Cc2c(-c3ccco3)nc3ccc(Br)cn23)c1 -10.7%, CC(C)CCn1c(Oc2ccccc2Cl)nc2c1c(=O)n(C)c(=O)n2C 100% [at 114 µM], Fc1ccc(/C=C2\CCCC3=C2Nc2ncnn2C3c2ccc(F)cc2)cc1 (stereo not given) -7%, Cc1ccc(-c2cc(C(=O)Nc3ccc(S(=O)(=O)Nc4onc(C)c4C)cc3)c3ccccc3n2)cc1 -17.1%, CC(c1nc2ccccc2n1Cc1ccccc1)n1c(-c2cnccn2)nc2ccccc21 (stereo not given) -12.1% [at 114 µM], Cc1ccc(C)c(Cn2c(CN(C)Cc3ccccc3)nc3c2c(=O)n(C)c(=O)n3C)c1 -1.76% [at 114 µM], COc1ccc(OCc2nc3ccccc3n2Cc2ccc(C(C)(C)C)cc2)cc1 1.71%, CC(C)C(CCNC(=O)CC(Cc1ccccc1)c1ccco1)c1ccco1 (stereo not given) -10.4%, O=C1C=C(Nc2cccc3cccnc23)c2ccccc2C1=O -7.24% [at 114 µM], O=C(COc1ccc(Cl)cc1)NC1=NN(c2ccccc2)C(=O)C1 53.3% [at 114 µM], CCc1ccc2c(c1)NC(=O)C2(C)Cc1ccc(F)cc1 (stereo not given) -22.6%, COc1ccc2c(c1)Cc1sc(NC(=O)c3ccccc3C)nc1-2 34.5%, OC(CSc1ccccc1)CN1CCN(c2cccc(Cl)c2)CC1 (stereo not given) -9.83%, CS(=O)(=O)c1ccc(C(=O)OCc2nnc(-c3ccccc3)o2)cc1[N+](=O)[O-] 3.64% [at 114 µM], O=C(/C=C/c1ccco1)Nc1nc(-c2ccccn2)cs1 -9.37% [at 114 µM], O=S(=O)(NCC(c1cccnc1)N1CCN(c2ccccc2F)CC1)c1cccs1 (stereo not given) -23.6%, O=C(CSc1ccc2ccccc2c1)Nc1ccc(S(=O)(=O)Nc2nccs2)cc1 3.54%

outcome, inactive:
Cc1ccc(C)c(-c2ccc(=O)n(C(C)C(=O)Nc3ccccc3C(F)(F)F)n2)c1 (stereo not given) inactive [at 12.7 µM], Cc1ccc(CNc2nc(NCc3ccccc3)nc3ccsc23)c(C)c1, CCOc1ccccc1NC(=O)CN1C(=O)COc2ccc(S(=O)(=O)NC3CCCC3)cc21 inactive [at 12.7 µM], COc1ccc(NC(=S)N(CCCN2CCOCC2)C(C)c2cc3cccc(OC)c3o2)cc1 (stereo not given) inactive; activator; fitted 0.2685 uM, Cc1ccc(-n2c(CCC(=O)O)ccc2-c2cccs2)cc1Cl inactive [at 12.7 µM], COn1c2c(c3c4nonc4ccc31)CCCC2

Potency, active:
Cc1ccc(NC(=O)CN2C(=O)S/C(=C\c3cccn3-c3cccc(C(=O)O)c3)C2=O)cc1C 19 nM
